Data published in the supplement of paper PMC11732987, “Enantioselective OTUD7B fragment discovery through chemoproteomics screening and high-throughput optimisation” (Communications Chemistry, 2025).

Assays:
Test in all cases: log2 ratio of Biotin-Ahx-Ub-VS probe labelling (fragment/DMSO); higher = less target engagement (more negative = stronger competition), active = hit call of the paper (q ≤ 0.05, log2 ratio ≤ -1)
Details in all cases: compound concentration: 200 uM; treatment time: 3 h
USP42 = target: T1, USP42 (UniProt Q9H9J4)
T1 sequence (whole entry): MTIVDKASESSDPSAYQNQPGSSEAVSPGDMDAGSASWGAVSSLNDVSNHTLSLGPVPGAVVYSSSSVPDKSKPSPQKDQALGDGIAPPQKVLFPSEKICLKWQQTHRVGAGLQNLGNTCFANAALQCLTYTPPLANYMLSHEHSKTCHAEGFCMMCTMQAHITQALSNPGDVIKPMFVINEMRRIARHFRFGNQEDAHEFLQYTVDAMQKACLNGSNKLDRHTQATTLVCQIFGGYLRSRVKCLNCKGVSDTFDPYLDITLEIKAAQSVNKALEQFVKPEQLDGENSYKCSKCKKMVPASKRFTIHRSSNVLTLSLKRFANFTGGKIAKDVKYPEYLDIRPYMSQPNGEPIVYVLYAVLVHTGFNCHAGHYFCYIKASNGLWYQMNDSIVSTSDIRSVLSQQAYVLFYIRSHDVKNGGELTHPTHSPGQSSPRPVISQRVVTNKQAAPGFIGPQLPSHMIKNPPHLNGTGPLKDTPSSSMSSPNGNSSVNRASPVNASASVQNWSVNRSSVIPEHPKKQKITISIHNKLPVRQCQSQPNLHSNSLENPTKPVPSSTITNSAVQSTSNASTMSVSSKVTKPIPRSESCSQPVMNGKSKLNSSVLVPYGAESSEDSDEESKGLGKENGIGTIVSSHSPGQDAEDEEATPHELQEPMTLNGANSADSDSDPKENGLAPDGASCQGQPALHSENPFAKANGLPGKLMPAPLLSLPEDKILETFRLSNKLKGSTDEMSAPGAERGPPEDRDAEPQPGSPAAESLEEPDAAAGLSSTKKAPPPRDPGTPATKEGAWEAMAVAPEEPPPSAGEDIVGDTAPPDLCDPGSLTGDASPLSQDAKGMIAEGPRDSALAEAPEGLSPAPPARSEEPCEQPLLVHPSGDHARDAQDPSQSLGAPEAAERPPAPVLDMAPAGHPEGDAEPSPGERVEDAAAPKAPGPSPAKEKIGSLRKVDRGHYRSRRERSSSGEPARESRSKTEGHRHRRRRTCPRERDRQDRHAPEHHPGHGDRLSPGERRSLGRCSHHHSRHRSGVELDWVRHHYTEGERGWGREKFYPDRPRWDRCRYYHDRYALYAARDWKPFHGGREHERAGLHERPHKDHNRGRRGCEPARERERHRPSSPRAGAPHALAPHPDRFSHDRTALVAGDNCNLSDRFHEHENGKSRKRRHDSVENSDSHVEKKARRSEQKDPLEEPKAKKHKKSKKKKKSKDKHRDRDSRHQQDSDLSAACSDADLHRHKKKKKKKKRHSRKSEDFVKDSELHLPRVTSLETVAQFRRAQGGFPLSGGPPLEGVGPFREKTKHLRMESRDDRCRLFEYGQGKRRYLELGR
In short: (§1)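 Each value is an average log2 ratio of fragment to vehicle, tested by unpaired t-test. The underlying Spectronaut label-free quantities were global-median-normalised, and only proteins with ≥2 unique peptides were included. Triplicate HEK293T lysate samples (495 µg) were exposed to fragment at 200 µM or vehicle for 3 h, then to Biotin-Ahx-Ub-VS at 0.5 µM final for 1 h, before NeutrAvidin enrichment of labelled DUBs, LysC and trypsin digestion, and diaPASEF LC-MS/MS.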

USP46 = USP46 (UniProt P62068)
Sequence of USP46 (P62068 whole entry): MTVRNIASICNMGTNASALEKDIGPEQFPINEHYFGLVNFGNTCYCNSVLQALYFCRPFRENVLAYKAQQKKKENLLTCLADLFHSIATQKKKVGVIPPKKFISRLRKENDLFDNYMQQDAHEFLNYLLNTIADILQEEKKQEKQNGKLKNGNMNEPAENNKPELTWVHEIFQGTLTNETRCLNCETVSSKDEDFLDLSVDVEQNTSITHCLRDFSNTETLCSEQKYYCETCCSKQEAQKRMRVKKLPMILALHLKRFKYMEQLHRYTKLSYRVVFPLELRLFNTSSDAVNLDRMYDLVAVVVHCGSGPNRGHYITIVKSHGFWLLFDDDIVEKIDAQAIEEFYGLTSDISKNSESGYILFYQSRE
In short: as §1

USP47 = target: T2, USP47 (UniProt Q96K76)
T2 sequence (whole entry): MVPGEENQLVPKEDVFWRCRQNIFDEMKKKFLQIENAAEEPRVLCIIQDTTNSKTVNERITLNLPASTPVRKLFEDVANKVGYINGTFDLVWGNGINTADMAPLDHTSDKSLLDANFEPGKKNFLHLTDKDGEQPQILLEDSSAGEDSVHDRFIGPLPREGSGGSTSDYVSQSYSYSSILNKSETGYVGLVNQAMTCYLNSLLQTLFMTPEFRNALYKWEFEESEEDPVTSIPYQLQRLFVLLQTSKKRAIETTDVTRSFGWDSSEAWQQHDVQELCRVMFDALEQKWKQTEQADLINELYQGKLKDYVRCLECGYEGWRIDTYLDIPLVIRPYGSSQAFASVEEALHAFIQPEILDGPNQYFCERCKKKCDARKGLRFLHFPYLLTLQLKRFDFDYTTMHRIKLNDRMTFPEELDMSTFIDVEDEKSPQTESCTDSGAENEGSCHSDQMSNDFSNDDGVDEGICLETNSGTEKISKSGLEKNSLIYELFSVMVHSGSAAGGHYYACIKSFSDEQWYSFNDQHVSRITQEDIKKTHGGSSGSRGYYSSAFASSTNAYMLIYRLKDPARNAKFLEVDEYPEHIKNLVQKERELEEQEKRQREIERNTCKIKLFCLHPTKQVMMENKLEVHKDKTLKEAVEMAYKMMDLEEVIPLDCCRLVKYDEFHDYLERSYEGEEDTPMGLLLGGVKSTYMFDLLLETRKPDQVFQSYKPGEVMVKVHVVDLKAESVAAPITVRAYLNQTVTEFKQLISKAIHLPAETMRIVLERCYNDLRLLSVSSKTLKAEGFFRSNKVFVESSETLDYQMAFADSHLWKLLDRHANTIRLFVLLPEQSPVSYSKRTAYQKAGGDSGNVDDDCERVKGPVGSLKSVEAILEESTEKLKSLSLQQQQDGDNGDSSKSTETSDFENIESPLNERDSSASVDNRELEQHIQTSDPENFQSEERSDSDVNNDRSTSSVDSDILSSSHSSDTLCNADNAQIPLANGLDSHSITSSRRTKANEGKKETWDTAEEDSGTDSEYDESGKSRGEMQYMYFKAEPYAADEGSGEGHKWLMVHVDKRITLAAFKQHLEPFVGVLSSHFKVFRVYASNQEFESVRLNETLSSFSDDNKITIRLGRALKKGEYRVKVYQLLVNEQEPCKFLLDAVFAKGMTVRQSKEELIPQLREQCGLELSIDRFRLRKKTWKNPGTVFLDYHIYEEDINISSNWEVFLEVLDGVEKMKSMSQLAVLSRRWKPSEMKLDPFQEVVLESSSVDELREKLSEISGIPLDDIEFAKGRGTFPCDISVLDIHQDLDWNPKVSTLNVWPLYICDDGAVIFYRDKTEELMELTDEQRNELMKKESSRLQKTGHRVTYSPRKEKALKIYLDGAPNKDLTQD
In short: as §1

USP48 = target: T3, USP48 (UniProt Q86UV5)
T3 sequence (whole entry): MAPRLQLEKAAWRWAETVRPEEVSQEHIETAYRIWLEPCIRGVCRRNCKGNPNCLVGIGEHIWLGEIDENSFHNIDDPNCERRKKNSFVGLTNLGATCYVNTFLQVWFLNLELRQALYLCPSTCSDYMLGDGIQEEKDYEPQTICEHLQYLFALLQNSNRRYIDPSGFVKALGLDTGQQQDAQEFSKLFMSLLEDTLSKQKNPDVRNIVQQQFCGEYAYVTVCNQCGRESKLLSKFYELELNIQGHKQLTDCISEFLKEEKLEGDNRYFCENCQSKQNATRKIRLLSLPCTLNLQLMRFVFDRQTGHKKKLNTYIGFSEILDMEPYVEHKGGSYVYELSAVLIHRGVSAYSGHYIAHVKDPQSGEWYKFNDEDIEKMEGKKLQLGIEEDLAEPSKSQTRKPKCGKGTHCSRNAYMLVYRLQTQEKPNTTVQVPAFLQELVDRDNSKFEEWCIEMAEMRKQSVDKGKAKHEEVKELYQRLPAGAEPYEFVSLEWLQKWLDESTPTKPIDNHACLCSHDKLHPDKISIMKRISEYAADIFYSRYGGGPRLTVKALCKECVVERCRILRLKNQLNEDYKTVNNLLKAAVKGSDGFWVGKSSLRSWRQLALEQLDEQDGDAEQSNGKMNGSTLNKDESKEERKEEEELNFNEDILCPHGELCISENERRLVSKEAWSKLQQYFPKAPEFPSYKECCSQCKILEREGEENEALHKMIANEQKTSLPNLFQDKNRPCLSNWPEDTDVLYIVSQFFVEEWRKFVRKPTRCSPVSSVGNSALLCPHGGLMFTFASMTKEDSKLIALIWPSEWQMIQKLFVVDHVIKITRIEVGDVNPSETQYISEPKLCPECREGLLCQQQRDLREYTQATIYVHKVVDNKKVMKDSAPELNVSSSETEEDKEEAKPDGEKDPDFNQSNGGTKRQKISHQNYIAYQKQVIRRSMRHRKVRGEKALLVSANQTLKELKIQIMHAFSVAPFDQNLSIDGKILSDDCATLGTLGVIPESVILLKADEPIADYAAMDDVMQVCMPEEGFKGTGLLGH
In short: as §1

USP5 = target: T4, USP5 (UniProt P45974)
T4 sequence (whole entry): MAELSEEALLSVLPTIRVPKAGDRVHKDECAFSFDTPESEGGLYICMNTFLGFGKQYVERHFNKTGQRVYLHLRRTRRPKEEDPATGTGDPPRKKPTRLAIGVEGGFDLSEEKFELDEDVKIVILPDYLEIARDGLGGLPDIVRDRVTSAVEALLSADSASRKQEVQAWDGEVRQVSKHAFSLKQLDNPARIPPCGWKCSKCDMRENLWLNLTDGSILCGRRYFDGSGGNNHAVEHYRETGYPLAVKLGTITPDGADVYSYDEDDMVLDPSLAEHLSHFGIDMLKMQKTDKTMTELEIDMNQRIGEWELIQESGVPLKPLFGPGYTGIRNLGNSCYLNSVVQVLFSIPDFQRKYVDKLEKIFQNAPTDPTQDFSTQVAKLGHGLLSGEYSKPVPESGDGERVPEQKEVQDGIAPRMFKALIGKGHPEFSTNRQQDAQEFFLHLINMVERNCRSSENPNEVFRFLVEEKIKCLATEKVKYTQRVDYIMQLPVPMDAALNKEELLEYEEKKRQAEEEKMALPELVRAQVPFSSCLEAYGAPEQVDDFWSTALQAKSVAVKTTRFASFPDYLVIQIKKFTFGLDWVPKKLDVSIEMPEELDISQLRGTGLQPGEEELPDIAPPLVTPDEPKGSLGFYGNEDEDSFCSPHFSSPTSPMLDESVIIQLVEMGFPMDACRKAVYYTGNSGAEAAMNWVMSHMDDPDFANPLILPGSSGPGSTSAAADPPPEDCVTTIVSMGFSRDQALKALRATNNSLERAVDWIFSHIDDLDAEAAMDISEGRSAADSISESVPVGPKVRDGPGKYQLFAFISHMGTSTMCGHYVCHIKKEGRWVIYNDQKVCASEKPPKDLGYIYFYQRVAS
In short: as §1

USP54 = USP54 (UniProt Q70EL1)
Sequence of USP54 (Q70EL1 whole entry): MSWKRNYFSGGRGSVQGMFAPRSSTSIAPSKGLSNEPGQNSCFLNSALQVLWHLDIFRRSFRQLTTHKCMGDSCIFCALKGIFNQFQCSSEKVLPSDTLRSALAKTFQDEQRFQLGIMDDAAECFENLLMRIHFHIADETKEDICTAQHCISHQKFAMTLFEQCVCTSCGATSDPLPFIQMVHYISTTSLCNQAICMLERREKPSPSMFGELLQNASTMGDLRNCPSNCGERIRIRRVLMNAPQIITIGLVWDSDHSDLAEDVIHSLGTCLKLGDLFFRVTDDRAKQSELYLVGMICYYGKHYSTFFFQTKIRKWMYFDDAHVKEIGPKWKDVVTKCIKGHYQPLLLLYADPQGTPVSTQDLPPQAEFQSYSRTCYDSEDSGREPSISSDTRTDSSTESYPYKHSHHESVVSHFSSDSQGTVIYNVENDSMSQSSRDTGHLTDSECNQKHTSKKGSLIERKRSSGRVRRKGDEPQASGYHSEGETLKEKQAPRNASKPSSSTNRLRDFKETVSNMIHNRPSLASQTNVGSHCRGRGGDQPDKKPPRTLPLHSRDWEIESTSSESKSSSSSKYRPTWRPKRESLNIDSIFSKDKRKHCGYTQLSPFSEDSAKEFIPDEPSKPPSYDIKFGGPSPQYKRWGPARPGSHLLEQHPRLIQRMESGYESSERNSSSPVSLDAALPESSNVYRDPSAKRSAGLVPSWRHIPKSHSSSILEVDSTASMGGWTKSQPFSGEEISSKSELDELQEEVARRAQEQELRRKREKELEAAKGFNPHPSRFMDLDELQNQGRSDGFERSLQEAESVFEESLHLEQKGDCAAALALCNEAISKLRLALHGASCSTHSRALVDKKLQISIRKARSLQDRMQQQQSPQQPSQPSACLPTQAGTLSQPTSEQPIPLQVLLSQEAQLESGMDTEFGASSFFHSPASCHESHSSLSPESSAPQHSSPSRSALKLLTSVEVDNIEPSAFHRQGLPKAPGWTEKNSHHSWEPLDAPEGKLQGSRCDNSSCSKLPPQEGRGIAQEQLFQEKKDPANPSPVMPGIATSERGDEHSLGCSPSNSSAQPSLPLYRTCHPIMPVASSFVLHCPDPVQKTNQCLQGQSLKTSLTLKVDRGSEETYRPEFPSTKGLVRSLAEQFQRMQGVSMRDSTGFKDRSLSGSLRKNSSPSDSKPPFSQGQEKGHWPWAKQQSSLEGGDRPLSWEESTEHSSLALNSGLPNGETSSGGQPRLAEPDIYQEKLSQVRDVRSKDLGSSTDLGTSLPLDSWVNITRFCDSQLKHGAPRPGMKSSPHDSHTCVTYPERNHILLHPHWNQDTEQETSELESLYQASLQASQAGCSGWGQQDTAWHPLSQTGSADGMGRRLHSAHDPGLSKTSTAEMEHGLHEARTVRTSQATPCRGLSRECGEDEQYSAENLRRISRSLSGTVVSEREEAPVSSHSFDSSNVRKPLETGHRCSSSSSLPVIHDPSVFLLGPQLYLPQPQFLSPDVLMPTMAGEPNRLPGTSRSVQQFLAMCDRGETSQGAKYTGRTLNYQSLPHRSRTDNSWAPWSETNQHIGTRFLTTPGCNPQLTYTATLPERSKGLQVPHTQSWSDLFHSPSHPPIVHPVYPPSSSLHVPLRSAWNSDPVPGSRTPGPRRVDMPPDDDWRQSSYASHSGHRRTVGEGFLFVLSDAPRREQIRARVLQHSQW
In short: as §1

USP7 = USP7 (UniProt Q93009)
Sequence of USP7 (Q93009 whole entry, looked up): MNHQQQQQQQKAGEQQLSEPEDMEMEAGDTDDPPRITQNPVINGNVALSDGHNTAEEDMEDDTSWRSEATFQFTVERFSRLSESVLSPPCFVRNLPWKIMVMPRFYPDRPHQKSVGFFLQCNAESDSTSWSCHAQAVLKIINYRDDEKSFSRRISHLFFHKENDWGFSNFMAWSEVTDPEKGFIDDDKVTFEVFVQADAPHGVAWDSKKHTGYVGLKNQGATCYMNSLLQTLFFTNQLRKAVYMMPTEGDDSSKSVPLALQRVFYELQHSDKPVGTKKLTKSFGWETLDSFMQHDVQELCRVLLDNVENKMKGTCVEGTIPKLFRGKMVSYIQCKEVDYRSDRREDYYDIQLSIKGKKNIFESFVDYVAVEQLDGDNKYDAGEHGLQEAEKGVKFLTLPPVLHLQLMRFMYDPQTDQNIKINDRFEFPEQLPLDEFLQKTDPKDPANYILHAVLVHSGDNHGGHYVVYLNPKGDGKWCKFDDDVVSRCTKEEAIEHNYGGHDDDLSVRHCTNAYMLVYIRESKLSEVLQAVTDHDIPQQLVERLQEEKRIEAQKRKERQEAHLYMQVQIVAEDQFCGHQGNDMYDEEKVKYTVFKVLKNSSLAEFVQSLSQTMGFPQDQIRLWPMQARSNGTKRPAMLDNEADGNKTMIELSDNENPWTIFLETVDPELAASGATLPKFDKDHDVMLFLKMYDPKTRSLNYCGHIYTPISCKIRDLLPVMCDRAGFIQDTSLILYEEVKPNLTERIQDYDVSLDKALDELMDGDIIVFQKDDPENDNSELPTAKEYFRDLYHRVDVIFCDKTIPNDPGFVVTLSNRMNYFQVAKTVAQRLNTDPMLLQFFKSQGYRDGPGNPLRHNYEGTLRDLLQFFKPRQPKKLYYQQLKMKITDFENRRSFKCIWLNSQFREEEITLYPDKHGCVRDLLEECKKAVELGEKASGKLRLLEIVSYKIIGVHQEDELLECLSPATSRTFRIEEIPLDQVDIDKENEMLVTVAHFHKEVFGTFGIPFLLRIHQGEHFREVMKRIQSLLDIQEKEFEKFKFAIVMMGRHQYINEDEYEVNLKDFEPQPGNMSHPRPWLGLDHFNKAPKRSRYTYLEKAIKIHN
In short: as §1

USP8 = target: T5, USP8 (UniProt P40818)
T5 sequence (whole entry): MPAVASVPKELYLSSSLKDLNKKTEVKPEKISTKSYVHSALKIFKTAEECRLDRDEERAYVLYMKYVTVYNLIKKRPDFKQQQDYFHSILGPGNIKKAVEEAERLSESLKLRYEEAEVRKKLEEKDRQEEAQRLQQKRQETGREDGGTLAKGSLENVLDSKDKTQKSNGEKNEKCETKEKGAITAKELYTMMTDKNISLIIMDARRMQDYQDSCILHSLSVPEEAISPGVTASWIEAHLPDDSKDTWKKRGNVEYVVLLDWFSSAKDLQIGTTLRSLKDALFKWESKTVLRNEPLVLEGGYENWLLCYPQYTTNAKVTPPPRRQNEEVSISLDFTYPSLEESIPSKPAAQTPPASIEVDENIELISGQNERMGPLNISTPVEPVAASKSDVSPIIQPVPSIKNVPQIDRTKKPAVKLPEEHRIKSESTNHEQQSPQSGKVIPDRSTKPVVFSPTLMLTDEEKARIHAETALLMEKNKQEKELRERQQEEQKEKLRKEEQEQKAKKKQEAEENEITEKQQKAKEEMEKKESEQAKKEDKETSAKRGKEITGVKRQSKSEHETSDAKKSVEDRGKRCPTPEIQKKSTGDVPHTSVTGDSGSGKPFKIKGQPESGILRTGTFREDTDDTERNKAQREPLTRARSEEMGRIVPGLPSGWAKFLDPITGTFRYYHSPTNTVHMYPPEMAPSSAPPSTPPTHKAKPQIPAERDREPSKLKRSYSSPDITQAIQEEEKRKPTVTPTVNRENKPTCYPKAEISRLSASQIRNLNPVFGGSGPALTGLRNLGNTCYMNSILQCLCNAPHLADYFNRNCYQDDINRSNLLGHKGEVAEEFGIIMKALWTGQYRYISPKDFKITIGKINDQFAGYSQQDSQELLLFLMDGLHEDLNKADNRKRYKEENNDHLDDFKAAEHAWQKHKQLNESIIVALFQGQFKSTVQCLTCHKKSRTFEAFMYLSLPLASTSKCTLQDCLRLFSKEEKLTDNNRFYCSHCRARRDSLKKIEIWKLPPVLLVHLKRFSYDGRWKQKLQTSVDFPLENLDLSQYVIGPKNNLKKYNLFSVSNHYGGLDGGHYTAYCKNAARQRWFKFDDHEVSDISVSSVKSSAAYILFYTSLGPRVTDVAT
In short: as §1

USP9X = USP9X (UniProt Q93008)
In short: as §1

UniProt O00487 = target: UniProt O00487
Sequence of UniProt O00487 (O00487 whole entry): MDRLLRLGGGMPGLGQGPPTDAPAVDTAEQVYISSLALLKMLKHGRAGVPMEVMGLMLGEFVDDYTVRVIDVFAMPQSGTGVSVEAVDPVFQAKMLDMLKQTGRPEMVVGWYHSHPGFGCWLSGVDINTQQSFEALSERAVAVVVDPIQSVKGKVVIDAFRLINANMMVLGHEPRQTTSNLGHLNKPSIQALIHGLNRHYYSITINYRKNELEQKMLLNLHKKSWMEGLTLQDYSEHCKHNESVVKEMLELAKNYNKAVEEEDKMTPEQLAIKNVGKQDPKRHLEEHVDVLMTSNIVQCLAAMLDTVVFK
In short: as §1

Measured: log2 ratio of Biotin-Ahx-Ub-VS probe labelling

CS(=O)(=O)N1CCCN(C(=O)CCl)CC1
inactive: USP42 -0.107 | USP46 0.169 | USP47 -0.733 | USP48 -0.507 | USP5 -0.0151 | USP54 0.239 | USP7 -0.301 | USP8 -0.323 | USP9X -0.177 | UniProt O00487 0.0126
